Source: PubChem BioAssay (National Center for Advancing Translational Sciences (NCATS))
aGal spleen mod = inhibitors or activators of human alpha-galactosidase in spleen homogenate. P06280. actives 0.008% (n = 240,000). Potency, µM (top dose mostly 80 µM), for inactives: at the top dose activity change, negative = inhibition, most hits filed as inhibitors. human spleen homogenate, 4MU-alpha-Gal fluorescence, 40 min;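 note: potency is the fitted concentration of half-maximal effect; 0% = enzyme with vehicle and -100% = no enzyme basal signal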
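Fluorogenic readout (Ex 365/Em 440 nm) of 4-methylumbelliferone released from 1 mM 4-MU-alpha-galactoside by spleen homogenate, 40 min at 37C, pH 5.0. Data normalized to no-enzyme and enzyme controls; Hill-equation AC50 from compound titrations.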
ERK EGF block = inhibitors of EGF-stimulated ERK signaling pathway; HEK293-V1b, EGF-stimulated phospho-ERK AlphaScreen; Potency, µM (top dose mostly 11.5 µM), for the others: at the top dose activity change, negative = inhibition, most hits filed as inhibitors; actives 0.41% (n = 130,000);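 note: potency is the fitted concentration of half-maximal effect; plate controls were stimulated vehicle wells for no effect and unstimulated vehicle basal for full effect; nearly all actives have a fitted effect of over 55% in size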
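Stably V1b-transfected HEK293 cells; 30 min compound, then EGF 25 nM final for 5 min at 37C; 10 min lysis; phospho-ERK by AlphaScreen after 5 hr beads at room temperature.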
HTT cytoprotect = protects HTT-Q103 PC12 cells, measured by ATP; AID 1471; Potency, µM (highest dose often 56.4 µM), for the others: cytoprotection (ATP increase), hits mostly activators; actives 0.14% (n = 230,000); PC12 HTT-Q103 induced, cytoprotection, ATP luminescence, 40 h; note: potency is the fitted concentration of half-maximal effect; % of control where 0% means no effect; nearly all actives have a fitted effect of over 45% in size
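Rat PC12, Q103 Htt exon1-GFP fusion, ecdysone promoter; tebufenozide inducer 100 nM final; compound titration; qHTS, 1500 cells/well; ATPlite luminescent read.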
GLA inh pH 4.5 = inhibitors of human alpha-galactosidase A at pH 4.5; purified enzyme, 4-MU-alpha-Gal fluorescence, pH 4.5; activity change, negative = inhibition, % at 105 µM; 230,000 tested, under 10 active;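 note: 0% = full activity with enzyme and -100% = basal without enzyme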
Target sequence (P06280 whole entry, looked up): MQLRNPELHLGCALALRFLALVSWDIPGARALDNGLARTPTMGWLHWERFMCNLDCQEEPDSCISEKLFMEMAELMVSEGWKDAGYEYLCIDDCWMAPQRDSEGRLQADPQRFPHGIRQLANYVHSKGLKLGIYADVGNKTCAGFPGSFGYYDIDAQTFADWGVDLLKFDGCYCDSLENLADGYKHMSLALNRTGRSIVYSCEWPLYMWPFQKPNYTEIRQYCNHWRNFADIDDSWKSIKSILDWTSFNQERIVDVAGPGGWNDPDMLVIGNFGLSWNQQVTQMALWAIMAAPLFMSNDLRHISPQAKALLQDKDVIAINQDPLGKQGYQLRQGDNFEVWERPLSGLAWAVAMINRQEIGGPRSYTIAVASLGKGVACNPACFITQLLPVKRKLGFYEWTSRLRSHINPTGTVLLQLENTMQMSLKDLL
HTT aggregate = reduces HttQ103-GFP aggregates in PC12 cells; PC12 HttQ103-GFP aggregates, Acumen cytometry, 40 h; Potency, µM (highest dose often 46.1 µM), inactives show at the top dose activity change, negative = inhibition, actives largely listed as inhibitors; actives 1.1% (n = 220,000); AID 1688; note: potency is the fitted concentration of half-maximal effect; % is set by controls: 0 for no effect and ±100 for the full control effect; nearly all actives have a fitted effect of over 60% in size
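Aggregates are detected as GFP objects 1–25 µm with signal 6 STDEV over background in lysates of induced PC12 cells. These carry Huntingtin exon 1 with 103 glutamines fused to GFP under an ecdysone promoter; compounds titrated.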
The depositor's hits bear a star; ? = inconclusive; . = no result shown; [ ] = remark or other dose. The list is not random: actives were taken first. Their share in the collection is about 1.2%. Calls come from the whole dose curve; as a rule, active = well fitted curve in the direction sought with a large enough effect; inconclusive = small, poorly fitted or top-dose-only effect, or another doubt; inactive = no such curve, though single readings can be large; an effect the other way counts as inactive or inconclusive.

SMILES	aGal spleen mod	ERK EGF block	HTT cytoprotect	GLA inh pH 4.5	HTT aggregate
CC#C[C@]1(O)CC[C@H]2C3CCC4=CC(=O)CCC4=C3[C@@H](c3ccc(N(C)C)cc3)C[C@@]21C (some centres undefined)	18.9%	?	-69.4%	-8.7	.
Nc1c(S(=O)(=O)c2cccs2)c2nc3ccccc3nc2n1Cc1cccs1	?	.	-29.0%	12.8	-2.2%
O=c1[nH][nH]cc1C=Nc1cc(Cl)ccc1O	0.4%	3.3%	14.1µM*	6.6	-20.9%
COc1ccccc1C(=O)NC(=Nc1nc2ccccc2o1)NC(=O)c1ccccc1OC	7.5%	.	-17.6%[10 µM]	1.2	10µM*
Cc1ccc2[nH]c3c(NCc4ccco4)ncnc3c2c1	2.3%	.	-89.2%[0.074 µM]	1.8	11.2µM*
Cn1c(=Nc2ccc(N3CCOCC3)cc2)ccc2ccccc21	-6.8%	.	-4.6%	-7.2	-1.9%
COc1cc2ncnc(NCc3ccco3)c2cc1OC	-2.2%	22.4µM*	-4.8%	-0.1	-17.6%[9.22 µM]
Cc1ccc2nc(C3CCN(S(=O)(=O)c4ccc5ccccc5c4)CC3)[nH]c2c1	-0.8%	.	-77.1%	-8.7	17.8µM*
C[C@@H](NCCCc1cccc(C(F)(F)F)c1)c1cccc2ccccc12	.	.	-98.7%	.	?
COCc1cc(C)nc(OCC(=O)N/N=C/c2ccccc2O)c1C#N	-16.8%	-0.6%	-101.9%	0.2	11.2µM*
CC1(C)CC(N2CCCC2)=CC(=[N+]2CCCCCC2)C1	6.0%	5.3%	-64.9%	2.2	2µM*
COc1ccc2cc1Oc1ccc(cc1)CC1c3cc(c(OC)cc3CCN1C)Oc1c(OC)c(OC)c(OC)c3c1C(C2)N(C)CC3 (centres undefined)	-8.2%	.	.	.	.
COc1ccc(S(=O)(=O)N2CCN(c3ccc(C)cc3C)CC2)cc1OC	-6.9%	.	16.6%	-12.2	35.5µM*
COc1ccccc1CN(C)CC(=O)Nc1ccccc1-c1ccccc1	-2.2%	-0.6%	-35.7%	-8.8	-26.7%
COc1cccc(NC(=S)N(CCCN2CCOCC2)Cc2cn(C)c3ccccc23)c1	-7.9%	0.6%	-52.9%[10 µM]	-1.8	11.2µM*
CCOC(=O)c1oc2cc(O)c(CC)cc2c(=O)c1-c1cscn1	2.9%	8.4%	-33.5%	-2.0	-5.0%
O=C1OC2(c3ccc(O)cc3Oc3cc(O)ccc32)c2ccccc21	7.0%	.	-45.4%	-27.5	.
CCS(=O)(=O)N1Cc2ccccc2CC1C(=O)Nc1nnc(SCc2ccc(C#N)cc2)s1 (centres undefined)	-2.1%	6.2%	-5.0%[10 µM]	-5.7	12.6µM*
CCN1CCN(Cc2ccc(NC(=O)c3ccc(C)c(NC(=O)c4nccnc4N)c3)cc2C(F)(F)F)CC1	10.7%	?	4.3%[10 µM]	-20.8	2.82µM*
O=C(CSCc1ccccc1)N1CCN(Cc2ccc3c(c2)OCO3)CC1	4.3%	1.0%	-14.0%[10 µM]	-5.9	-12.3%
CCOC(=O)NC(=O)CSc1nc(C)cc(C(F)(F)F)c1C#N	3.1%	.	31.1%	-1.0	10µM*
O=C(NCCc1cn2ccccc2n1)c1cc(COc2ccc3ncccc3c2)on1	2.7%	28.2µM*	-80.6%	-19.6	11.2µM*
CC(C)(C)c1ccc(C(O)CCCN2CCC(C(O)(c3ccccc3)c3ccccc3)CC2)cc1 (centres undefined)	-6.3%	-3.4%	-99.2%	-2.8	22.4µM*
CC(C)c1ccc(N2C(=O)CC(Sc3ncn[nH]3)C2=O)cc1 (centres undefined)	5.6%	.	1.1%	4.2	-4.7%[9.22 µM]
COc1cc(C(=O)O/N=C2\C=CC(=O)C(C)=C2)cc(OC)c1OC	-7.0%	.	-113.3%	3.3	11.2µM*
SMILES	aGal spleen mod	ERK EGF block	HTT cytoprotect	GLA inh pH 4.5	HTT aggregate
Nc1c(C(=O)O)ccc2c1C(=O)c1ccccc1C2=O	1.0%	?	-44.7%	-7.6	-7.0%
c1cc(-c2nnc3sc(C4CCCCC4)nn23)ccn1	-4.9%	.	4.5%	-0.4	12.6µM*
Cc1c(C(=O)NCc2ccc3c(c2)OCO3)sc2nc(-c3ccccc3)cn12	1.8%	.	-15.3%	0.2	-12.2%
NCC1O[C@H](O[C@@H]2C(O)[C@H](O[C@H]3OC(CO)C(O)C(N)C3O)[C@@H](N)C[C@H]2N)[C@@H](N)CC1O (some centres undefined)	-1.9%	-7.3%	-35.3%	24.2	.
CC(NC(=O)CCl)c1ccc(Cl)c(Cl)c1 (centres undefined)	-5.3%	.	-25.4%	-3.9	22.4µM*
CCN(C/C=C/C#CC(C)(C)C)Cc1cccc(OCc2cc(-c3ccsc3)cs2)c1	0.2%	.	.	.	.
CC[C@H](C)[C@H](NC(=O)[C@H](CC(=O)O)NC(=O)[C@H](CC(C)C)NC(=O)[C@H](NC(C)=O)C(c1ccccc1)c1ccccc1)C(=O)N[C@H](C(=O)N[C@@H](Cc1c[nH]c2ccccc12)C(=O)O)[C@@H](C)CC	9.3%	.	.	.	.
Cc1ccc(-n2ncc3c(=O)n(CC(=O)OCc4ccccc4)cnc32)cc1	5.4%	.	4.9%	2.4	3.9%
COc1ccc(-c2nn(-c3ccccc3)cc2C(=O)NC(=S)NNC(=O)c2ccncc2)cc1	-5.5%	5.2%[57.5 µM]	17.1%	-6.9	10µM*
COc1ccc(NC(=O)N2CCC3(CC2)CCN(C(=O)c2cccn2C)CC3)cc1	2.5%	10.0%	12.1%	.	.
Cc1cc(C=O)c(C)n1-c1ccc(Oc2ccc([N+](=O)[O-])cn2)cc1	6.1%	?	.	0.0	22.4µM*
O=C(CNC(=O)c1ccc(F)cc1)N/N=C/c1cc(Br)ccc1OCc1ccccc1	-0.8%	-9.3%	.	-13.2	?
N/C(=N\NC(=O)c1sccc1OCc1ccc(Cl)cc1Cl)c1ccccn1	2.1%	-4.5%	-11.2%	0.4	1.78µM*
